Results taken from PubChem BioAssay (Tox21).
Inconclusive results are not listed. Active and inactive are the calls of the source. The call rests on the fitted dose curve; in most records, active means well fitted curve in the direction sought with a large enough effect in the repeat runs; inconclusive means weak or mixed curves; inactive means no such curve, though single readings can be large; an effect the other way counts as inactive or inconclusive.

Tests used:
[1] = A CellTox Green Cytotoxicity Assay to monitor cytotoxicity in HEK293 cells - 40 hour (AID 1224871); further: nearly all actives have a fitted effect of over 45% in size
Procedure, shortened: (§1)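 Cells (HEK293, 600/well) and dye reagent are dispensed together. After 5 h at 37 C, 23 nL compound is pinned in. Plates stay at 37 C for 40 h with fluorescence read at 0h, 8h, 16h, 24h, 32h and 40h.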

[2] = qHTS RealTime-Glo MT Cell Viability Assay in HEK293 cells - 16 hour (AID 1224872); further: top concentration of the series differs between compounds; nearly all actives have a fitted effect of over 50% in size
Procedure, shortened: (§2)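 Reads taken at 0, 8, 16, 24, 32 and 40 h from the same wells. HEK293 cells (600/well) carried RealTime-Glo reagents from seeding, with compound added after a 5 h settle at 37 C.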

[3] = qHTS RealTime-Glo MT Cell Viability Assay in HepG2 cells - 8 hour (AID 1224873); further: nearly all actives have a fitted effect of over 55% in size
Procedure, shortened: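 HepG2 cells (600/well) mixed with RealTime-Glo MT reagent, settled 5 h at 37 C/5% CO2 before compound addition. Nonlytic NanoLuc luminescence from viable-cell prosubstrate reduction read repeatedly during 40 h treatment at 37 C.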

[4] = qHTS RealTime-Glo MT Cell Viability Assay in HEK293 cells - 40 hour (AID 1224874); conditions: RealTime-Glo luminescence; max response: stronger effect = lower value; further: nearly all actives have a fitted effect of over 50% in size
Procedure, shortened: (§3)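 Real-time viability in HEK293: signal arises when living cells convert a prosubstrate for NanoLuc in the medium, so luminescence tracks viable cell number. Compound (23 nL, DMSO) added 5 h post-seeding; kinetic reads at 0–40 h, 37 C.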

[5] = A CellTox Green Cytotoxicity Assay to monitor cytotoxicity in HEK293 cells - 24 hour (AID 1224875); further: series mostly up to about 77 µM; nearly all actives have a fitted effect of over 45% in size
Procedure, shortened: as §1

[6] = A CellTox Green Cytotoxicity Assay to monitor cytotoxicity in HepG2 cells - 16 hour (AID 1224876); further: nearly all actives have a fitted effect of over 45% in size
Procedure, shortened: (§4)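 Cells and non-lytic dye reagent are dispensed together (600 HepG2 cells/well) and incubated 5 h before DMSO compound transfer. Kinetic fluorescence is then recorded in the same wells during 40 h at 37 C.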

[7] = qHTS RealTime-Glo MT Cell Viability Assay in HepG2 cells - 32 hour (AID 1224877); further: nearly all actives have a fitted effect of over 55% in size
Procedure, shortened: (§5)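 HepG2 suspension premixed with RealTime-Glo reagents is plated at 600 cells per well and left 5 h at 37 C/5% CO2. Compounds in DMSO then go in, and bioluminescence reflecting viable cell number is recorded over 40 h.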

[8] = A CellTox Green Cytotoxicity Assay to monitor cytotoxicity in HepG2 cells - 24 hour (AID 1224878); further: nearly all actives have a fitted effect of over 45% in size
Procedure, shortened: as §4

[9] = A CellTox Green Cytotoxicity Assay to monitor cytotoxicity in HepG2 cells - 40 hour (AID 1224879); further: nearly all actives have a fitted effect of over 40% in size
Procedure, shortened: as §4

[10] = qHTS RealTime-Glo MT Cell Viability Assay in HEK293 cells - 0 hour (AID 1224880)
Procedure, shortened: as §3

[11] = A CellTox Green Cytotoxicity Assay to monitor cytotoxicity in HEK293 cells - 32 hour (AID 1224881); further: nearly all actives have a fitted effect of over 40% in size
Procedure, shortened: as §1

[12] = A CellTox Green Cytotoxicity Assay to monitor cytotoxicity in HepG2 cells - 0 hour (AID 1224882); further: nearly all actives have a fitted effect of over 35% in size
Procedure, shortened: as §4

[13] = A CellTox Green Cytotoxicity Assay to monitor cytotoxicity in HepG2 cells - 32 hour (AID 1224883); further: nearly all actives have a fitted effect of over 50% in size
Procedure, shortened: as §4

[14] = A CellTox Green Cytotoxicity Assay to monitor cytotoxicity in HEK293 cells - 8 hour (AID 1224884); further: nearly all actives have a fitted effect of over 35% in size
Procedure, shortened: as §1

[15] = qHTS RealTime-Glo MT Cell Viability Assay in HepG2 cells - 16 hour (AID 1224885); further: nearly all actives have a fitted effect of over 50% in size
Procedure, shortened: as §5

[16] = qHTS RealTime-Glo MT Cell Viability Assay in HEK293 cells - 24 hour (AID 1224886)
Procedure, shortened: as §2

[17] = qHTS RealTime-Glo MT Cell Viability Assay in HEK293 cells - 8 hour (AID 1224887)
Procedure, shortened: as §3

[18] = A CellTox Green Cytotoxicity Assay to monitor cytotoxicity in HEK293 cells - 16 hour (AID 1224888); further: nearly all actives have a fitted effect of over 35% in size
Procedure, shortened: as §1

[19] = qHTS RealTime-Glo MT Cell Viability Assay in HepG2 cells - 0 hour (AID 1224889); further: nearly all actives have a fitted effect of over 50% in size
Procedure, shortened: as §5

[20] = A CellTox Green Cytotoxicity Assay to monitor cytotoxicity in HepG2 cells - 8 hour (AID 1224890); further: nearly all actives have a fitted effect of over 45% in size
Procedure, shortened: as §4
On the % scale 0 is the no-effect control and ±100 the full control effect.

COc1cc(C(=O)NCc2ccc(OCCN(C)C)cc2)cc(OC)c1OC
inactive: Potency [1] | Potency [2] | outcome [3] | max response [4] -23.7% | outcome [5] | outcome [6] | Potency [7] | outcome [8] | Potency [9] | Potency [10] | outcome [11] | Potency [12] | Potency [13] | outcome [14] | outcome [15] | Potency [16] | Potency [17] | outcome [18] | Potency [19] | outcome [20]

C=CC(=O)OCCCl
inactive: Potency [1] | Potency [2] | outcome [3] | max response [4] 21% | outcome [5] | outcome [6] | Potency [7] | outcome [8] | Potency [9] | Potency [10] | outcome [11] | Potency [12] | Potency [13] | outcome [14] | outcome [15] | Potency [16] | Potency [17] | outcome [18] | outcome [20]

CC1=CCC(O)(C(C)C)CC1 (stereo not drawn)
inactive: Potency [1] | Potency [2] | outcome [3] | max response [4] 2.79% | outcome [5] | outcome [6] | Potency [7] | outcome [8] | Potency [9] | Potency [10] | outcome [11] | Potency [12] | Potency [13] | outcome [14] | outcome [15] | Potency [16] | Potency [17] | outcome [18] | outcome [20]

CCCC(C)C(=O)OCC (stereo not drawn)
inactive: Potency [1] | Potency [2] | outcome [3] | max response [4] -2.71% | outcome [5] | outcome [6] | Potency [7] | outcome [8] | Potency [9] | Potency [10] | outcome [11] | Potency [12] | Potency [13] | outcome [14] | outcome [15] | Potency [16] | Potency [17] | outcome [18] | outcome [20]

CCCCc1ccc2c(n1)[C@@H](c1ccc(OC)cc1C[C@H](C)C(=O)O)[C@H](C(=O)O)[C@H]2c1ccc2c(c1)OCO2
inactive: Potency [1] | Potency [2] | outcome [3] | max response [4] 0.185% | outcome [5] | outcome [6] | Potency [7] | outcome [8] | Potency [9] | Potency [10] | outcome [11] | Potency [12] | Potency [13] | outcome [14] | outcome [15] | Potency [16] | Potency [17] | outcome [18] | Potency [19] | outcome [20]

CC(C)c1ccc2ncccc2c1
inactive: Potency [1] | Potency [2] | outcome [3] | max response [4] -0.522% | outcome [5] | outcome [6] | Potency [7] | outcome [8] | Potency [9] | Potency [10] | outcome [11] | Potency [12] | Potency [13] | outcome [14] | outcome [15] | Potency [16] | Potency [17] | outcome [18] | Potency [19] | outcome [20]

CC1=NN(c2cccc(S(=O)(=O)O)c2)C(=O)C1
inactive: Potency [1] | Potency [2] | outcome [3] | max response [4] 2.46% | outcome [5] | outcome [6] | Potency [7] | outcome [8] | Potency [9] | Potency [10] | outcome [11] | Potency [12] | Potency [13] | outcome [14] | outcome [15] | Potency [16] | Potency [17] | outcome [18] | Potency [19] | outcome [20]

O=C(O)CNC(=O)c1ccccc1
inactive: Potency [1] | Potency [2] | outcome [3] | max response [4] -1.85% | outcome [5] | outcome [6] | Potency [7] | outcome [8] | Potency [9] | Potency [10] | outcome [11] | Potency [12] | Potency [13] | outcome [14] | outcome [15] | Potency [16] | Potency [17] | outcome [18] | outcome [20]

CC(=O)N1C[C@H](O)C[C@H]1C(=O)O
inactive: Potency [1] | Potency [2] | outcome [3] | max response [4] 6.07% | outcome [5] | outcome [6] | Potency [7] | outcome [8] | Potency [9] | Potency [10] | outcome [11] | Potency [12] | Potency [13] | outcome [14] | outcome [15] | Potency [16] | Potency [17] | outcome [18] | Potency [19] | outcome [20]

C[N+]1(CC2COC(c3ccccc3)(c3ccccc3)O2)CCCCC1 (stereo not drawn)
inactive: cytotoxicity increase [1] -8.19% [at 15.8 µM] | activity change, negative = cytotoxicity [2] -1.95% [at 15.8 µM] | viability change, negative = cytotoxic [3] 1.12% [at 15.8 µM] | max response [4] -1.89% | activity change [5] -7.42% [at 15.8 µM] | cytotoxicity increase [6] -3.73% [at 15.8 µM] | activity change, negative = cytotoxic [7] -9% [at 15.8 µM] | cytotoxicity [8] -0.651% [at 15.8 µM] | cytotoxicity increase [9] -0.954% [at 15.8 µM] | activity change, negative = cytotoxicity [10] -4.13% [at 15.8 µM] | cytotoxicity increase [11] -8.36% [at 15.8 µM] | cytotoxicity [12] -9.88% [at 15.8 µM] | cytotoxicity increase [13] -0.506% [at 15.8 µM] | cytotoxicity increase [14] -4.15% [at 15.8 µM] | activity change, negative = cytotoxic [15] -0.0866% [at 15.8 µM] | activity change, negative = cytotoxicity [16] -2.13% [at 15.8 µM] | activity change, negative = cytotoxicity [17] 0.757% [at 15.8 µM] | activity change [18] -8.9% [at 15.8 µM] | cytotoxicity increase [20] 0.368% [at 15.8 µM]

NO
inactive: Potency [1] | Potency [2] | outcome [3] | max response [4] -12.7% | outcome [5] | outcome [6] | Potency [7] | outcome [8] | Potency [9] | Potency [10] | outcome [11] | Potency [12] | Potency [13] | outcome [14] | outcome [15] | Potency [16] | Potency [17] | outcome [18] | Potency [19] | outcome [20]

CN(C)C(=O)Oc1cccc([N+](C)(C)C)c1
inactive: Potency [1] | Potency [2] | outcome [3] | max response [4] 6.55% | outcome [5] | outcome [6] | Potency [7] | outcome [8] | Potency [9] | Potency [10] | outcome [11] | Potency [12] | Potency [13] | outcome [14] | outcome [15] | Potency [16] | Potency [17] | outcome [18] | Potency [19] | outcome [20]

NC(=O)Cc1cccc2ccccc12
inactive: Potency [1] | Potency [2] | outcome [3] | max response [4] 2.56% | outcome [5] | outcome [6] | Potency [7] | outcome [8] | Potency [9] | Potency [10] | outcome [11] | Potency [12] | Potency [13] | outcome [14] | outcome [15] | Potency [16] | Potency [17] | outcome [18] | outcome [20]

Nc1c2c(nc3c1CCC3)CCCC2
inactive: Potency [1] | Potency [2] | outcome [3] | max response [4] 0.303% | outcome [5] | outcome [6] | Potency [7] | outcome [8] | Potency [9] | Potency [10] | outcome [11] | Potency [12] | Potency [13] | outcome [14] | outcome [15] | Potency [16] | Potency [17] | outcome [18] | outcome [20]
